From PubChem BioAssay AID1578 (Sanford-Burnham Center for Chemical Genomics, 2009)
Hit rate of the full screen: of about 290,000 compounds, about 3,000 (1%) were called active. Only a selection was taken, and actives are over-represented in it overall. Unmarked numbers belong to inactive results. Rule as the data show it: active = inhibition mostly above about 36% (no sharp cut-off); inactive = mostly below about 34%.

Assay: NOD1 signaling inhibitors, primary screen, cell-based, luminescence, uHTS (AID 1578);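 also: HEK-293T reporter cells stimulated with the NOD1 agonist gamma-tri-DAP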
Settings: NOD1-driven NF-kB luciferase reporter cells, at 4 µM, stronger effect = higher value

Compound	inhibition
CCC(=O)Nc1cc2nn(-c3ccc(OC)cc3)nc2cc1C	-20%
CCCC(=O)NC(=S)Nc1cccc(NC(=O)c2ccccc2Cl)c1	-18.6%
CC(=O)Nc1nonc1NC(=O)CSc1ccccn1	2.6%
COc1ccc(OCC(=O)Nc2ccc(S(=O)(=O)N3CCCCCC3)cc2)cc1	-7.8%
COc1ccc(Cn2cccc(NC(=O)Nc3ccc(F)cc3)c2=O)cc1	37.8%
COc1ccc(C(=O)Nc2ccc(CN3CCCCC3)cc2)cc1	-37.1%
Nc1nnc(SCc2c(F)cccc2Cl)s1	-8.2%
c1ccc(C2[C@H]3CN(Cc4cccnc4)[C@H](c4ccccc4)C34CC2(c2ccccc2)C4)cc1 (stereo not given in full)	-5.1%
COc1ccc(C(=O)NC2CC(C)(C)Cc3c2cnn3-c2ccccc2)cc1OC (stereo not given)	0.2%
Cc1[nH]n(C(N)=S)c(=O)c1N=Nc1ccc(Br)cc1	-21.9%
Cc1cc(CNC(=O)c2ccc(C)c([N+](=O)[O-])c2)c2ccccc2n1	26.1%
O=c1c2nnn(-c3cccc(F)c3)c2ncn1Cc1ccccn1	-4.3%
O=C1/C(=C/c2ccccc2[N+](=O)[O-])COc2ccccc21	47.1% (active)
CC(=O)C1=C(O)C(=O)N(c2nccs2)C1c1ccccc1 (stereo not given)	-8.5%
Cc1ccc(C(C)C)c(OCCNC(=O)c2cncc(Br)c2)c1	16.6%
COc1ccc(CCC(=O)NC(C)C)cc1	-11.1%
Cc1[nH]n(-c2ncc(-c3ccccc3)s2)c(=O)c1C(c1ccc(Br)cc1)C(C#N)C#N (stereo not given)	32.7%
CN(c1ccccc1)c1ccc(/C=C(\C#N)c2nnc3n2CCCCC3)cc1[N+](=O)[O-]	78.8% (active)
CCC(NC(=O)c1cc(COc2ccc(OC)cc2Cl)on1)c1ccncc1 (stereo not given)	-10.3%
CC1(C)SC(=S)N(/N=C/c2ccccc2O)C1N(O)C(=O)Nc1ccccc1 (stereo not given)	-1.1%
COc1ccc(CN(C)C(=O)CCl)cc1	10%
CCC12CCCN3CCC4(C(=C(C(=O)OC)C1)Nc1ccccc14)C32 (stereo not given)	-7.2%
O=C(Nc1ccccc1)C1C2CCC3C(CCC21)C3(Cl)Cl (stereo not given)	-42.4%
O=C(c1ccc2nc(-c3ccco3)c(-c3ccco3)nc2c1)N1CCN(c2ccccc2)CC1	3.4%

Compound	inhibition
Nc1nonc1C(=O)N/N=C/c1ccc(Br)o1	-6%
Cc1ccc(C(=O)COC(=O)c2cc(Cl)nc3ccccc23)cc1	-10.7%
CC(=O)n1cc(N(C(=O)CCl)c2ccc([N+](=O)[O-])cc2)c2ccccc21	38.7% (active)
Cc1ccc(CNc2nc(N)c([N+](=O)[O-])c(NCc3ccccc3)n2)cc1	0.5%
O=C(Nc1ccccc1)C12CC3CC(C1)CC(n1cnc([N+](=O)[O-])n1)(C3)C2	1.9%
CCC(=O)Nc1cc(ON=C(C)C)cc([N+](=O)[O-])c1	-24.6%
CN(C)S(=O)(=O)N1CCC(Oc2cccc(C(=O)NC3CCOC3)c2)CC1 (stereo not given)	-17.9%
O=C(NCc1cn2ccccc2n1)c1ccco1	54% (active)
COc1ccc(S(=O)(=O)N2Cc3ccccc3CC2C(=O)N2CCOCC2)cc1 (stereo not given)	3.2%
CNC(=S)Nc1cccc2[nH]ncc12	-6.5%
CCOc1ccc(NC(=O)C2CC(=O)N(C)C(=Nc3ccc4c(c3)OCO4)S2)cc1 (stereo not given)	-34.5%
COc1ccc(-c2nc3ccccc3s2)cc1	-35.3%
CCCNS(=O)(=O)c1ccc(CCC(=O)Nc2cc(Cl)ccc2Oc2ccccc2)cc1	79.1% (active)
Cc1ccc(S(=O)(=O)NC(C)(C)CSc2nnc(N)s2)cc1	-25.5%
Cc1ccc2c(c1)N(S(=O)(=O)c1cc(-c3onc(C)c3C)ccc1C)CCO2	29.7%
C[n+]1cccc2c(Br)ccc([O-])c21	-5.6%
CC(C)Cc1nc2sc3c(NCc4ccco4)ncnc3c2c2c1COC(C)(C)C2	-25.1%
CC(C)OC1(c2ccccc2)OC(=O)c2ccccc21 (stereo not given)	13.3%
O=S(=O)(CC(CN1CCCCC1)N1CCCCC1)c1ccc2ccccc2c1 (stereo not given)	-6.3%
Cc1onc(-c2ccccc2Cl)c1C(=O)OCC(=O)c1c(N)n(C)c(=O)n(C)c1=O	-8.2%
O=C(Nc1ccc(Cl)cc1)Nc1cc([N+](=O)[O-])ccc1F	30.3%
COc1ccc(/C=C2\COc3ccccc3C2=O)c(OC)c1	-27.3%
CCC(C)c1ccc(OCC(=O)NNC(=O)C2CCCCC2)cc1 (stereo not given)	-4.3%
CCOC(=O)N1CCN(C(=O)c2ccc(CNS(=O)(=O)c3ccc(C)cc3)cc2)CC1	-13.1%

Compound	inhibition
COc1ccccc1NC(=O)CS(=O)(=O)c1cn(CC(=O)N(C(C)C)C(C)C)c2ccccc12	-1.2%
CCOc1ccc(N/C(N)=N/c2nc(C)cc(C)n2)cc1	-34.6%
Cc1ccc(Nc2nc(-c3sc(C)nc3C)cs2)cc1	-5%
Cc1csc(NC(=O)CSc2nnc3ncccn23)n1	-6.2%
O=C(O)CCC(=O)Nc1cccc(-c2nnc(-c3ccccc3)o2)c1	15.5%
O=C(NC1CCCN(c2ccc(C(F)(F)F)cn2)C1)c1ccncc1 (stereo not given)	-22%
CCOc1ccc(-c2nc(N)ncc2-c2ccc(Cl)cc2)c(O)c1	34.1% (active)
O=C(c1ccc(Sc2cccc(Cl)c2)c([N+](=O)[O-])c1)N1CCN(c2ccccn2)CC1	-34.4%
Cc1cccn2c(=O)c(C=Nc3c(C)n(C)n(-c4ccccc4)c3=O)c(N3CCCC3)nc12	-3.8%
COc1ccc2c(c1)[nH]c1c(N3CCN(Cc4ccc5c(c4)OCO5)CC3)ncnc12	86% (active)
COC(=O)Cc1[nH]n(-c2nc3ccccc3s2)c(=O)c1C(C)=Nc1ccc(Cl)cc1	1%
CCCOc1ccc(N2C(=O)CC(N(Cc3ccco3)C(=O)CC)C2=O)cc1 (stereo not given)	-3.4%
O=C(COc1ccc2ccc(=O)oc2c1)Nc1ccc(CCO)cc1	-6%
Cc1nnc(SCC(=O)c2ccccc2F)n1Cc1ccccc1	-6.1%
CC(=O)NC1CC2CCC(C1)N2Cc1ccc(C)cc1 (stereo not given)	-106%
Cc1ccsc1C(=O)NNC(=O)C1CCCCC1C(=O)O (stereo not given)	-15.7%
COc1ccc(Cl)cc1C(=O)Nc1cccc2ncccc12	13.1%
CCn1c(=O)c(C(C)=O)c(O)c2ccccc21	-17%
CCOC(=O)C1=C(C)N=C2c3ccccc3C(=O)C2C1c1ccc(C)cc1 (stereo not given)	44.1%
COc1ccc(C(=O)/C=C/c2cccc(OCc3ccccc3)c2)cc1CSCC(=O)O	11.8%
O=C(Nc1ccc(S(=O)(=O)Nc2ccccc2)cc1)c1ccc(CN2CCOCC2)cc1	76.1% (active)
O=C(N/N=C/c1cccnc1)C1CCCCC1	-16.2%
COc1ccc(Cc2nc3ccc(C(=O)NC(C)c4cnn(C)c4)cc3o2)cc1 (stereo not given)	-4.3%
FC(F)(F)c1cc(Oc2ccc(Cl)cc2)ncc1-c1nnc(-c2ccc(Cl)cc2)o1	-6.5%

Compound	inhibition
CC(=O)NC(CC(=O)Oc1ccc(C)cc1Br)c1ccccc1 (stereo not given)	-28.4%
O=S(=O)(Nc1nnc(C(F)(F)F)s1)c1ccc(Cl)cc1	-6.4%
O=C(OCC(=O)N1CCc2ccccc21)c1c2c(nc3ccccc13)CCCCC2	4.9%
COc1ccc(NS(=O)(=O)c2cccc(C(=O)OCC(=O)NC3CC3)c2)cc1	7.3%
COc1ccc(OC)c2c(C)cc(N3CCN(C(=O)c4ccc(C)cc4)CC3)nc12	-12.9%
CCC(=O)Nc1nc2c(s1)COc1ccccc1-2	8.2%
CCN1/C(=C/C=C/C=C/c2sc3ccccc3[n+]2CC)Sc2ccccc21	66.1%
Cc1nc2ccc(NS(=O)(=O)c3ccc(F)cc3)cc2s1	7.8%
Cc1nc2ccccc2cc1C(=O)Nc1ccccc1Cl	-21.8%
Cc1ccccc1C(=O)NC(=S)N(CCO)Cc1ccccc1	-10.6%
COc1ccc(NC(=O)CSc2nc(N)c(NC(=O)c3cccs3)c(=O)[nH]2)cc1	-4.6%
Cc1noc(-c2ccc(Cl)cc2)c1C(=O)O/N=C(\N)c1ccc(C(C)(C)C)cc1	84% (active)
O=C(N/N=C/c1ccc(O)cc1O)c1ccc(NC(=O)C2CCCCC2)cc1	-73.3%
CC(=O)c1cccc(NC(=O)Cn2c(=O)oc3cc(S(=O)(=O)N4CCCC4)ccc32)c1	-4.9%
COc1ccc(CCNC(=O)CCC(=O)N2CCOc3ccc(C)cc32)cc1OC	10.2%
CCN1CCN(Cc2ccc(NC(=O)c3ccc(C)c(NC(=O)c4ccc5n[nH]nc5c4)c3)cc2C(F)(F)F)CC1	-1.3%
CC(/C=C1\SC(=S)N(CC(=O)O)C1=O)=C\c1ccccc1	-14.7%
Cc1[nH]n(-c2ccccc2)c(=O)c1C(=O)c1ccccc1	-3.5%
CCn1cc(CN2CCC(C(=O)Nc3cccc(-c4cscn4)c3)CC2)cn1	-27.3%
Cc1c(CCC(=O)NCCCCCC(=O)O)c(=O)oc2cc3occ(-c4ccccc4)c3cc12	34.3% (active)
CC(C)C[C@H](NC(=O)OC(C)(C)C)c1n[nH]c(=S)n1N	-16.1%
COCCCn1c(SCCc2ccccc2)nc2cc(OC)c(OC)cc2c1=N	49.8% (active)
CCCN1CN(Cc2ccccc2)CNC1=S	-23.1%
